Consider 116 molecules from ChEMBL document CHEMBL4513216, “Probing the Open Global Health Chemical Diversity Library for Multistage-Active Starting Points for Next-Generation Antimalarials” (ACS Infect Dis, 2020).

In all, about 69,000 compounds went through this assay and about 8,600 (12%) showed an effect of 50% or more. What follows is part of a selection rich in strong results, with near analogues and random picks from the rest.

The assay concerns Plasmodium berghei. Briefly: Screen against P. berghei liver stage (PbLuc), transformed with Luciferase, at 10uM. To be noted: tested at 10 uM. Format: functional, HepG2.
On to `Cn1ccc2cc(C(=O)N3CC[C@@]4(O)CCCC[C@H]4C3)ccc21`, for which the INHIBITION is -4.87%.
To `Fc1cnc(N2CCC3(CC2)CN(Cc2cccs2)CCO3)nc1` belongs 60.3%; to `Cc1nccn1C1CCCN(C(=O)c2cccc(S(C)(=O)=O)c2)C1` (stereo unspecified), 19.5%.
To `O=C([C@H]1CCCO1)N1CCCC2(CCN(Cc3ccncc3)C2=O)C1` (stereo partly specified) belongs 10.3%.
As for `Cc1oc(C(=O)O)cc1S(=O)(=O)Nc1cc(Br)ccc1Cl`, the figure is 38.8%.
`N#Cc1ccc(Cl)cc1N1CCC(OC2CCOCC2)CC1`: the INHIBITION turned out to be 35.2%.
In the case of `Cn1cnc(S(=O)(=O)N2CCCCc3ccccc32)c1`, the INHIBITION amounted to -0.613%.
As for `Cc1ncc(CN)c(-c2cn(C)c3ccccc23)n1`, the figure is 9.05%; as for `C[C@]1(O)CCN(Cc2ncccc2F)C[C@@H]1Oc1ccccc1`, -11.7%.
To `C[C@@H](NC(=O)c1cccs1)c1onc(-c2cccnc2)c1C(=O)O` belongs -20.8%.
To `Cc1nc[nH]c1CNC1CC(=O)N(CCc2cccc(Cl)c2)C1` (stereo unspecified) belongs 53.9%; to `c1ccc(-c2noc3c2CN(CC2CC2)CC3)cc1`, 2.3%.
In the case of `C[C@H]1CN(C(=O)N(C)C)C[C@@]12CCN(c1ccsc1)C2=O`, the INHIBITION is listed as 36.9%.
To `CNc1nc(C(=O)N2CCN(c3cc(C)nc(C)c3)CC2)cs1` belongs 34.9%; to `O=C1CCC2(CCOC2)CN1Cc1nc2ccc(Cl)cc2[nH]1` (stereo unspecified), 27.9%.
As for `Cc1ccc(CN2CCC(F)(F)C3(CCN(c4cnccn4)C3)C2)o1` (stereo unspecified), the figure is 35.1%.
As for `Cn1cnc2c1C(COCC1CC1)CN(c1ncccn1)C2` (stereo unspecified), the figure is -32%; as for `O=C(C1CCOC1)N1CCN(CCn2cccn2)c2ncccc2C1` (stereo unspecified), 11.3%.
In the case of `O=C(NCCc1cc(N2CCOCC2)nc(N2CCCC2)n1)C1CC1`, the INHIBITION is listed as 15.548%.
As for `Cc1nc(CN2CCN(c3ccc(Cl)cn3)CC2)no1`, the figure is -52.4%; as for `CNC(=O)c1ccnc(N2CCCC(COc3cccc(C)c3)C2)c1` (stereo unspecified), 47.2%.
To `Cc1cc(=O)[nH]c(=O)n1-c1cccc(Cl)c1Cl` belongs 17.1%; to `O=C(Cn1cnc2ccccc2c1=O)Nc1cc(C2CC2)n[nH]1`, 89.4%.
To `O=C1[C@@H]2CN(c3ncnc4sccc34)C[C@]2(C(=O)O)CN1CC1CC1` belongs 29.2%.
As for `O=C(c1ccccc1)N1CCOC2(CCN(Cc3cccs3)CC2)C1`, the INHIBITION is listed as -11%.
As for `CNc1cc(C2CCCNC2)nc(C)n1` (stereo unspecified), the figure is 16.4875%.
As for `c1ccc(Cc2nc(CNCCn3cccn3)cs2)cc1`, the figure is 21.5%; as for `Cc1ccc(C(=O)N2CCN(CCCSCC#N)CC2)o1`, 0.139%; as for `CCCC(=O)N1CCc2c(CNS(C)(=O)=O)cncc2C1`, 13.5%.
To `COc1cccc(CN2CCOC(c3cnccn3)C2)c1F` (stereo unspecified) belongs -18.9%; to `CC(CN1CCOCC1)n1cncc1-c1ccc2c(c1)CCCN2C` (stereo unspecified), -16%; to `O=C(c1cc(-n2cccn2)ccc1Cl)N1CCCC(N2CCCC2)C1` (stereo unspecified), 14.6%.
On to `CC(C)n1ccc2c(C(=O)NC3CN4CCC3CC4)cccc21` (stereo unspecified), for which the INHIBITION came out at 50.8%.
To `Cc1cnn(C2CN(CCOc3ccc(C#N)cc3)C2)c1` belongs -26.1%.
To `CN(Cc1ccncc1)C(=O)[C@H]1CSCN1C(=O)OC(C)(C)C` belongs -12.1%.
To `NC(c1ccccc1)c1ccc(OC(F)F)cc1` (stereo unspecified) belongs 29.3%; to `COc1ccc(CN(Cc2cc(C)no2)C2CC2)cc1`, 92.2%.
For the molecule `CN1CCc2c(C#N)c(NCCc3ccccc3)n3cnnc3c2C1`, the INHIBITION is 60.7%.
To `Cc1ccc(-c2cc(CN3CCOC(Cn4cncn4)C3)on2)cc1` (stereo unspecified) belongs 24.6%.
Consider `Cc1ccc(F)c2c1CCCN2Cc1cc(=O)n(C)c(=O)n1C`, for which the INHIBITION is 38.8%.
To `CCC(C(=O)N1CCCSCC1)N1CCCC1=O` (stereo unspecified) belongs 21.5%; to `NC(=O)N1CCCN(C2CCc3ccc(F)cc32)CC1` (stereo unspecified), 84.2%.
To `Cn1[nH]c(C2CCCN(C(=O)CO)C2)cc1=O` (stereo unspecified) belongs 29%; to `CN(C)CC1(O)CCN(C(=O)Cc2ccc3c(c2)CCCC3)C1` (stereo unspecified), 20.6%; to `Cc1nnc2n1CCN(C(C(N)=O)c1ccc(F)cc1)C2` (stereo unspecified), 25.8%.
Consider `Cc1ccccc1CN(C)C(=O)Cn1nc(-c2ccc(F)cc2)oc1=O`, for which the INHIBITION amounted to 56.5%.
To `O=C(Nc1ccccn1)c1ccc(F)c(S(=O)(=O)NC2CC2)c1` belongs 4.34%.
As for `CC1c2ncc(CNC(=O)C3CC3)n2CCN1Cc1cccnc1` (stereo unspecified), the figure is -5.31%.
Consider `CN(C)c1ncnc2c1CCN(S(=O)(=O)c1ccccc1C(F)(F)F)C2`, for which the INHIBITION is 30.3%.
To `Cn1ccc2ccc(C(=O)NC3CCOC(C)(C)C3)cc21` (stereo unspecified) belongs 11.7%; to `Fc1ccccc1-c1noc2c1CN(CC1CC1)CC2`, 55.4%; to `NC(=O)C(NC1CCN(CC2CCCCC2)CC1)c1ccccc1` (stereo unspecified), -139%.
As for `CCn1nc(C)c(CCN2CC3(CCOC3)CCC2=O)c1C` (stereo unspecified), the figure is 56.6%.
As for `O=C(Nc1ccc(Cn2cccn2)cc1)N1CCC2(CC1)OCCO2`, the figure is 41%.
With `CCN(C(=O)NCc1ccccc1OC(F)F)C(C)c1cccnc1` (stereo unspecified), the INHIBITION came to 50.1%.
As for `Cc1ncsc1C(=O)NCCNC(=O)Cc1cccc(F)c1`, the figure is -89.6%; as for `Cn1c(C(=O)NC2CC2)nc2c1CCN(c1ncccn1)C2`, 21.6%; as for `COc1ccc(F)cc1-c1ccccc1CC1CNCCNC1=O` (stereo unspecified), 23.595%.
As for `Cc1noc(C(C)N2CCN(Cc3nnc(C4CC4)o3)CC2)n1` (stereo unspecified), the figure is -19.6%.
To `CS(=O)(=O)N1CCCC(c2nc(-c3ccccc3)c[nH]2)C1` (stereo unspecified) belongs 50.4%.
For the molecule `CCOc1cccc2c1OCC(=O)N(c1ccc3c(c1)OCO3)C2`, the INHIBITION was determined as 14.9%.
As for `Cc1ccc(C(CNCc2cnn(C(C)C)c2)N2CCOCC2)s1` (stereo unspecified), the INHIBITION amounted to -48.2%.
To `CCC(C)[C@H](NC(=O)c1cc(F)ccc1-n1cnnn1)C(=O)OC` (stereo partly specified) belongs 46.1%; to `CN1CCc2c(C#N)c(NCc3ccncc3)n3cnnc3c2C1`, 10.1%.
To `O=S(=O)(C1CC1)N1Cc2nccn2CC(Cn2cncn2)C1` (stereo unspecified) belongs 68.3%; to `O=C1CC[C@H](C(=O)N(CCc2ccccc2)C2CCOC2)N1` (stereo partly specified), 55%.
To `COc1ccccc1C(=O)C1CCCN(c2cc(C#N)ccn2)C1` (stereo unspecified) belongs 18.5%.
`O=C1CCc2cc(NC(=O)C3CCCN3c3nccs3)ccc2N1` (stereo unspecified): the INHIBITION was found to be 24.3165%.
As for `NCC1CCC(c2c(C(=O)NCCO)sc3ccccc23)CC1` (stereo unspecified), the figure is -11.4%.
As for `Fc1cnc(N2CCC3(CC2)CN(Cc2ccccn2)CCO3)nc1`, the figure is -3.51%; as for `CN(Cc1ccccc1Br)C(=O)Cn1nc(-c2ccc(F)cc2)oc1=O`, 26.8%; as for `Cc1nn(C)c2c(NCc3ccccn3)ncnc12`, 42.1%.
As for `COc1ccc(C(=O)C2CCCN(Cc3ccncc3)C2)c(OC)c1` (stereo unspecified), the figure is -3.1%.
For the molecule `N#Cc1ccc(CN2CCC(CN3CCOCC3)C2)cc1` (stereo unspecified), the INHIBITION is -11.9%.
To `COCCC1(C(=O)O)CCCN(Cc2cc3c(cc2Cl)OCO3)C1` (stereo unspecified) belongs 58.5%; to `CC(C)(O)CCc1cccc(C(=O)N2Cc3cnn(CCO)c3C2)c1`, 14%; to `CCC(NC(=O)c1c(C(=O)O)cnn1C)c1ccc(C)cc1C` (stereo unspecified), 15.9%.
As for `Cc1nn(C)cc1-c1ccnc(N(C)Cc2ccoc2)n1`, the figure is 51.8%; as for `O=C(O)[C@@H]1CN(C(=O)Cc2ccccc2Cl)C[C@H]1C1CC1`, 79.2%.
To `CCOCC(=O)N1CCOCC2(CCN(c3ncccn3)C2)C1` (stereo unspecified) belongs 14.5%; to `CC(C)n1cnnc1C1CCCN(S(=O)(=O)CC2CCCC2)C1` (stereo unspecified), 76.5%.
Regarding `O=C(NCC(F)F)c1ccc(S(=O)(=O)NCCc2cn[nH]c2)cc1`, the INHIBITION was 35.8%.
Consider `CCN(CC)S(=O)(=O)N1CCCC(c2ccc(C(=O)O)cc2)C1` (stereo unspecified), for which the INHIBITION stood at 36.8%.
As for `Cc1cccc(C)c1Oc1ncccc1CNC(=O)C1COC(=O)N1` (stereo unspecified), the figure is 53.8%; as for `COCCn1cc(CC(=O)Nc2nc3c(s2)CCC3)c2ccccc21`, -51.3%.
To `O=C1NC(c2ccccc2)=N[C@@]12CC[C@@H]1CN(Cc3ccccc3)C[C@@H]12` belongs -21.3%; to `CN1CCc2c(C#N)c(NCc3ccco3)n3cnnc3c2C1`, 19.7%.
As for `Cc1cc(C)nc(C2CCN(C(=O)CO)CC2)n1`, the figure is 26.65%; as for `O=C(O)[C@@H]1CN(C(=O)CCCc2ccc(F)cc2)C[C@H]1C1CC1`, -14.2%.
`COc1ccc(OC)c(-n2c(COC(C)C)n[nH]c2=O)c1`: the INHIBITION is 45.4%.
As for `CC(C)(O)CCc1ccc(C(=O)N2CCN(CCS(C)(=O)=O)CC2)cc1`, the figure is 16.8%; as for `CC1(C)CN(C(=O)c2occc2COc2cccc(C#N)c2)CCO1`, -10.8%.
For `COCc1noc(Cc2cc(Cl)c3c(c2)OCCCO3)n1`, the INHIBITION stood at -69.2%.
To `COc1ccccc1CN(C)c1nccc(-c2cn(C)nc2C)n1` belongs 82.3%; to `Cn1c(C(=O)NC2CCCC2)nc2c1CCN(Cc1ccccc1)C2`, -18.5%; to `CC(C)c1nc(C2CCCN(C(=O)CCCn3cccn3)C2)no1` (stereo unspecified), -29.8%.
For `CN(Cc1ccoc1)c1ccc(-c2nccn2C)nn1`, the INHIBITION turned out to be -120%.
As for `CC(C)CCNc1c(C#N)c2c(c3nncn13)CN(C)CC2`, the figure is 60.7%.
As for `CNC(=O)[C@@H]1CN(C(=O)C(C)C)C[C@H]1c1ccnc(N2CCCC2)n1`, the figure is 21.7%; as for `COc1ccc(C(=O)C2CCCN(Cc3cc(C)n[nH]3)C2)c(OC)c1` (stereo unspecified), 68.5%.
As for `N#CC1(c2ccccc2)CCN(C(=O)C2CCCN(CC(N)=O)C2)CC1` (stereo unspecified), the INHIBITION was 61%.
To `Cc1cc(NC(=O)C2CCCN(C(=O)NCC(C)C)C2)ccn1` (stereo unspecified) belongs -15.8%; to `CN(C)C(=O)N1CC[C@]2(O)CCN(C(=O)c3ccc(C#N)nc3)C[C@@H]2C1`, 42.4%.
`COc1ccccc1C1(O)CCCN(C(=O)c2ccnn2C(C)C)C1` (stereo unspecified): the INHIBITION was found to be -24.4%.
To `Cc1ccc(C(CNCc2ccncc2)N2CCOCC2)s1` (stereo unspecified) belongs -33.2%.
On to `COCCCC1(C(=O)O)CCCN(Cc2ccccc2C)C1` (stereo unspecified), for which the INHIBITION worked out at 14.9%.
As for `N#Cc1cccc(N2CCCC3(CCC(=O)N(C4CCCC4)C3)C2)n1` (stereo unspecified), the figure is 18.9%; as for `COCCn1ccc2c(C(=O)NC3CN4CCC3CC4)cccc21` (stereo unspecified), 63.8%.
As for `Cc1ccc(N2CCC3(CN(Cc4ccncc4)CCC3(F)F)C2)nn1` (stereo unspecified), the figure is 89.1%; as for `CCN(C)C[C@@H]1CN(C(=O)c2cc(-c3ccc(F)cc3)n[nH]2)C[C@@H]1CO`, 43.9%.
As for `O=C(c1ccc(CN2CCCCC2)cc1)N1Cc2cnn(CCO)c2C1`, the figure is 30.3%; as for `CC1CCCN(c2nccn3c(=O)[nH]nc23)C1` (stereo unspecified), 17.6%; as for `COCCN1CCCN(C(=O)NC(C)Cn2ccnc2)CC1` (stereo unspecified), 26.3%.
For `CCCn1nc(C)c(CN2CC3(CCOC3)CCC2=O)c1C` (stereo unspecified), the INHIBITION was determined as 64.5%.
On to `CCn1cncc1C1CC(=O)Nc2c1c(C)nn2-c1ccc(C)cc1` (stereo unspecified), for which the INHIBITION is reported as 42%.
To `CC(=O)N1CC[C@H]2OCC[C@@]2(C(=O)NCc2cnc(C)cn2)C1` belongs 42.1%.
